# Experimental data from PMC7862700, “An all-to-all approach to the identification of sequence-specific readers for epigenetic DNA modifications on cytosine”.
# Assays:
# Assay in all cases: DAPPL (digital affinity profiling via proximity ligation, sequencing); 10 mM Tris-HCl pH 7.5, 50 mM NaCl, 1 mM DTT, 4% glycerol, room temperature, 30 min; GST-TFs on glutathione beads, 16-mer random dsDNA library, 0.1% formaldehyde crosslink after washing; high values mean tight binding
# Conditions in all cases: protein: recombinant; tags: N-terminal GST; dsDNA, one strand shown
# [1] = target: T1, FLI1 (Homo sapiens, UniProt Q01543 1-452)
# T1 sequence: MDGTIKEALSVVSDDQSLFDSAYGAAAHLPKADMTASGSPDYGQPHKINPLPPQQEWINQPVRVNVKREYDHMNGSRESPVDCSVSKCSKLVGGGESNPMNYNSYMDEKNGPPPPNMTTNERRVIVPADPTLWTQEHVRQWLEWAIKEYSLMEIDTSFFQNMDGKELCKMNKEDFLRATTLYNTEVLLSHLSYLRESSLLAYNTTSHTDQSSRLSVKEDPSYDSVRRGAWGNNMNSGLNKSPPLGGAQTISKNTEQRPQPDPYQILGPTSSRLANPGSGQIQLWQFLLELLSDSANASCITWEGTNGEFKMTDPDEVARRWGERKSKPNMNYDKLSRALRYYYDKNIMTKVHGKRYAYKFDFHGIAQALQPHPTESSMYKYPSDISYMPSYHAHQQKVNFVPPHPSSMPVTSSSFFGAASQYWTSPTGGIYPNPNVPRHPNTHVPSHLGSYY
# In short: (§1)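 Human transcription factors were made in yeast as GST fusions, captured on glutathione beads and barcoded with DNA. With a tag-only sample included, the pool was incubated with 200 nmole of a random double-stranded 16-mer DNA library in Tris/NaCl/DTT/glycerol buffer at room temperature for 30 min, then crosslinked with 0.1% formaldehyde after washing, ligated by proximity, amplified and sequenced. For binding signal, each hexamer's read frequency for a factor is divided by its frequency for the tag-only sample.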
# [2] = target: T2, ELK1 (Homo sapiens, UniProt P19419 1-428)
# T2 sequence: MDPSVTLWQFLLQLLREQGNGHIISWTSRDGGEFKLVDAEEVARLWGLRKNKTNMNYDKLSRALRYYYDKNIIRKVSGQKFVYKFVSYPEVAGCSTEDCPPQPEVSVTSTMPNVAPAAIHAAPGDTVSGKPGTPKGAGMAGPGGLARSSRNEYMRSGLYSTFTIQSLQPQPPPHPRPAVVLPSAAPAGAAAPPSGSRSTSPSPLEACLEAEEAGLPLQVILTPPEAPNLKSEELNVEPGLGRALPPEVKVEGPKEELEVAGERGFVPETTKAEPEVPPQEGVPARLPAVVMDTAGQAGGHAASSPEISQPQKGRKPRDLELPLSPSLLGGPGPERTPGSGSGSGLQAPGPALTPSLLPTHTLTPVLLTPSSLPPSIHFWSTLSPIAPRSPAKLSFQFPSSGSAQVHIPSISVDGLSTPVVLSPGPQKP
# In short: as §1
# [3] = target: T3, GABPA (Homo sapiens, UniProt Q06546 1-454)
# T3 sequence: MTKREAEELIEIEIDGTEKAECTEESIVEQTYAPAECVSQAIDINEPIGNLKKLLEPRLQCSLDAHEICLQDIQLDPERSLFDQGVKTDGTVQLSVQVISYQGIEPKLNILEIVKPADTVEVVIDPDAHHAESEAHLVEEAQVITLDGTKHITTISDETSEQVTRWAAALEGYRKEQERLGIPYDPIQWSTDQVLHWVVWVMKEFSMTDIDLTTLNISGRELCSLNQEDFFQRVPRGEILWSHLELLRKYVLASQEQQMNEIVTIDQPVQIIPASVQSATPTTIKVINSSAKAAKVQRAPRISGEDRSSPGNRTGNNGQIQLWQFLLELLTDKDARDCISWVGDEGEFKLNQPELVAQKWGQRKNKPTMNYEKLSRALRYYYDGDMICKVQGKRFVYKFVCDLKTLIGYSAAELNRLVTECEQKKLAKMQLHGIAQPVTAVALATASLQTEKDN
# In short: as §1
# [4] = target: ELF1 (Homo sapiens, UniProt P32519 1-619)
# Sequence of ELF1 (P32519 whole entry): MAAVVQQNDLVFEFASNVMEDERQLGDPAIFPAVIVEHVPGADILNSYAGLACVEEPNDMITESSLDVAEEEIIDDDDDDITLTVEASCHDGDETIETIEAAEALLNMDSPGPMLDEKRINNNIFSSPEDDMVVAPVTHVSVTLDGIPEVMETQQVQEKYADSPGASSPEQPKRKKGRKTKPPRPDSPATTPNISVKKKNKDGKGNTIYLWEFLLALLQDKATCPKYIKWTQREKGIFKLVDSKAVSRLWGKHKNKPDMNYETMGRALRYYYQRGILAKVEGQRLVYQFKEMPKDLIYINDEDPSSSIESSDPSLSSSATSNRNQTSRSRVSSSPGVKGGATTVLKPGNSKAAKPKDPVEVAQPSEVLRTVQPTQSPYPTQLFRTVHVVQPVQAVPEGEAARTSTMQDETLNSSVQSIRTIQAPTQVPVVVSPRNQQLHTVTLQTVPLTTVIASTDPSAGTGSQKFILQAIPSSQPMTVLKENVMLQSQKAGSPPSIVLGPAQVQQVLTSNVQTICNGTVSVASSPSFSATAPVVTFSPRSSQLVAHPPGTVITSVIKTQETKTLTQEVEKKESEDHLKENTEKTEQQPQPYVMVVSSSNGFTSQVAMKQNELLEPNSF
# In short: as §1
# [5] = target: T4, EHF (Homo sapiens, UniProt Q9NZC4 1-300)
# T4 sequence: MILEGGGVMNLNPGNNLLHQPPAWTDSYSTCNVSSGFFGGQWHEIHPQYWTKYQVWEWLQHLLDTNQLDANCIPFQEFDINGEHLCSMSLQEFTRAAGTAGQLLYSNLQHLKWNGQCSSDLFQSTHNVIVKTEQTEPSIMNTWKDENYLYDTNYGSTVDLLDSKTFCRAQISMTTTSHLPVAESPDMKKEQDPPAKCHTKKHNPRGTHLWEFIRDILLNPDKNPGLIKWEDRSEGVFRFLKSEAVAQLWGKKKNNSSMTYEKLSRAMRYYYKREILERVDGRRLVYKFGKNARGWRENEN
# In short: as §1
# [6] = target: SPIB (Homo sapiens, UniProt Q01892 1-262)
# Sequence of SPIB (Q01892 whole entry): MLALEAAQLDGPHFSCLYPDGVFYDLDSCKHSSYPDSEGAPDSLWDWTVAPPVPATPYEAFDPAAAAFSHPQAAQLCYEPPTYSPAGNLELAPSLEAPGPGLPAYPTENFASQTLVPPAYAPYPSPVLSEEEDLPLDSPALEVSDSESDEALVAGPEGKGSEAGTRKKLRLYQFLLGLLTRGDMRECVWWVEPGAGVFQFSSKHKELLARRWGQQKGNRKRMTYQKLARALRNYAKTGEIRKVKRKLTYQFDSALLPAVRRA
# In short: as §1
# [7] = target: T5, ELK3 (Homo sapiens, UniProt P41970 1-407)
# T5 sequence: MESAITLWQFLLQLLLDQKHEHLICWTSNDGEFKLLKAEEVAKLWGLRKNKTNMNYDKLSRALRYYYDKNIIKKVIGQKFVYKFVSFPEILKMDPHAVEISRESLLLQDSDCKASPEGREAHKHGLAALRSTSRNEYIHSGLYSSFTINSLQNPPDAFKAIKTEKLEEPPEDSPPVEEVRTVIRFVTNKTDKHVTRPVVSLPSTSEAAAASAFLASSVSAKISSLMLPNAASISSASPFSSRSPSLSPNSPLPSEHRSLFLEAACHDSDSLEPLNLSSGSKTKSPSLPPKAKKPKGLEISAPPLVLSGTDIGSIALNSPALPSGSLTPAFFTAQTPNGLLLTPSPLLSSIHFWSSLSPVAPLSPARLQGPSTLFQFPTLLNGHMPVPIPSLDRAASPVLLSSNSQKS
# In short: as §1
# [8] = target: T6, SPIC (Homo sapiens, UniProt Q8N5J4 1-248)
# T6 sequence: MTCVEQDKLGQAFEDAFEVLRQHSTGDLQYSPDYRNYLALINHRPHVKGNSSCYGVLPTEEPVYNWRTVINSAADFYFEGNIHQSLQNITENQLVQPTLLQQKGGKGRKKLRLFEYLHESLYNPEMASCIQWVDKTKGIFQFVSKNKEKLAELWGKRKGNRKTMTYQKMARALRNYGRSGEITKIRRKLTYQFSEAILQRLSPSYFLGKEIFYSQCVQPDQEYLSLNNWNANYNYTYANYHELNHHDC
# In short: as §1
# [9] = target: ELF4 (Homo sapiens, UniProt Q99607 1-663)
# Sequence of ELF4 (Q99607 whole entry): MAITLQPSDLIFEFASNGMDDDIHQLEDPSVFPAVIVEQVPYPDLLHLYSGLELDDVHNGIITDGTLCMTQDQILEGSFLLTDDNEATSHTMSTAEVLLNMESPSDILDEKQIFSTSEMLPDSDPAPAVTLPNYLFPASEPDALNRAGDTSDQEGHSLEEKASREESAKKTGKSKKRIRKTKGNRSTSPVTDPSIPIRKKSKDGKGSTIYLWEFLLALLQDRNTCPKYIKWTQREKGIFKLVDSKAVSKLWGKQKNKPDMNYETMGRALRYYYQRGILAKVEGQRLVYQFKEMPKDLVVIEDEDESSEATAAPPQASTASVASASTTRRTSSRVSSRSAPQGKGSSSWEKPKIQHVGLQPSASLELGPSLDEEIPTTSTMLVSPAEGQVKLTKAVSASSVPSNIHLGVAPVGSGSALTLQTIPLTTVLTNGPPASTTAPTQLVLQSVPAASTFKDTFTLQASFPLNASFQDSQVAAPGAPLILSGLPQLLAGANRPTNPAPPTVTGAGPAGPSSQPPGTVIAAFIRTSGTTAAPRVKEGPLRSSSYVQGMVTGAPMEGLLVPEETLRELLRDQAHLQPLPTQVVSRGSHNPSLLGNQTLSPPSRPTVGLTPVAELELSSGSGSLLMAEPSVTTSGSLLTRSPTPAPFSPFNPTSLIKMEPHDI
# In short: as §1
# [10] = target: T7, ELK4 (Homo sapiens, UniProt P28324-2 1-405)
# T7 sequence: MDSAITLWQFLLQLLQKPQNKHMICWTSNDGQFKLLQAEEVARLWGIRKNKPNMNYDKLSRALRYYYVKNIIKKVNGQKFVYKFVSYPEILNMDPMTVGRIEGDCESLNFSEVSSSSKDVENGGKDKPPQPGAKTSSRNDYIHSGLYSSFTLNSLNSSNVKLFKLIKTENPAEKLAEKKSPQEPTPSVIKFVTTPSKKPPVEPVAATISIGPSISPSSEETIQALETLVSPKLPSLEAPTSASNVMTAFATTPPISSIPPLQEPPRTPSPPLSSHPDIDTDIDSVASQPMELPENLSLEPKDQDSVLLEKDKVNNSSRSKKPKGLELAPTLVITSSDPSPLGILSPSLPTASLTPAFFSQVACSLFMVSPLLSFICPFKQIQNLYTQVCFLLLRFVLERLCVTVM
# In short: as §1
# [11] = target: T8, ETV2 (Homo sapiens, UniProt O00321 1-342)
# T8 sequence: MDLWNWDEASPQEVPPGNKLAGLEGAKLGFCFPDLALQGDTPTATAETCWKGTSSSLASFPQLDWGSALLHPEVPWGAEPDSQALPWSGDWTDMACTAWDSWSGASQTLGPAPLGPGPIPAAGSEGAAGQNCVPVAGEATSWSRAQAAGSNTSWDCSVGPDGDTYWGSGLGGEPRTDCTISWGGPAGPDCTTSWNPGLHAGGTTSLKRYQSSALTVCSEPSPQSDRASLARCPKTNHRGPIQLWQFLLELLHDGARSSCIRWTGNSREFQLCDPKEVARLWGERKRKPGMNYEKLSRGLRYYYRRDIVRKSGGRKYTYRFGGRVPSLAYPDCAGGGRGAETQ
# In short: as §1
# [12] = target: T9, ELF3 (Homo sapiens, UniProt P78545 1-371)
# T9 sequence: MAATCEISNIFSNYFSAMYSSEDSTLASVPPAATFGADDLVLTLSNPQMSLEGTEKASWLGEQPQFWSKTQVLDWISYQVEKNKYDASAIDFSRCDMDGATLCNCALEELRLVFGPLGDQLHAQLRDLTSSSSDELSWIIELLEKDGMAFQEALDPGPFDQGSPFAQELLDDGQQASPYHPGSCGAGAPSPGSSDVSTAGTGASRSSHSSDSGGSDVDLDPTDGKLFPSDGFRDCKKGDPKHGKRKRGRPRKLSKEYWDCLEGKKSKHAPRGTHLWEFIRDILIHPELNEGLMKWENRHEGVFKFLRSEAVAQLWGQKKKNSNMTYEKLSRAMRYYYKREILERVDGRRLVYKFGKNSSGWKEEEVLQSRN
# In short: as §1
# [13] = target: ETV1 (Homo sapiens, UniProt P50549 1-477)
# Sequence of ETV1 (P50549 whole entry): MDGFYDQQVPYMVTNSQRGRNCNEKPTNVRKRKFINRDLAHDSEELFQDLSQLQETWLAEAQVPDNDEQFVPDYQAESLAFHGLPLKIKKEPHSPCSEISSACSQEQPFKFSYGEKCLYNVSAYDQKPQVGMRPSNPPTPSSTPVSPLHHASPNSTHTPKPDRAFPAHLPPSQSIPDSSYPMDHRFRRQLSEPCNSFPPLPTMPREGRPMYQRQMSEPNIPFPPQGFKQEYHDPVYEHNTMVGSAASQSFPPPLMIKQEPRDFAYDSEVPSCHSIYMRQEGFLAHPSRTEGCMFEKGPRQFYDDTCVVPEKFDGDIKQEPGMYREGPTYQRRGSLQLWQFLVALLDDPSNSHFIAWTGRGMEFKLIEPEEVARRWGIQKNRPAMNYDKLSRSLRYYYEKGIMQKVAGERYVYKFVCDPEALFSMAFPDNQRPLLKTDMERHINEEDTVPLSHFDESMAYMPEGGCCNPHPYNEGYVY
# In short: as §1
# [14] = target: T10, ERF (Homo sapiens, UniProt P50548 1-548)
# T10 sequence: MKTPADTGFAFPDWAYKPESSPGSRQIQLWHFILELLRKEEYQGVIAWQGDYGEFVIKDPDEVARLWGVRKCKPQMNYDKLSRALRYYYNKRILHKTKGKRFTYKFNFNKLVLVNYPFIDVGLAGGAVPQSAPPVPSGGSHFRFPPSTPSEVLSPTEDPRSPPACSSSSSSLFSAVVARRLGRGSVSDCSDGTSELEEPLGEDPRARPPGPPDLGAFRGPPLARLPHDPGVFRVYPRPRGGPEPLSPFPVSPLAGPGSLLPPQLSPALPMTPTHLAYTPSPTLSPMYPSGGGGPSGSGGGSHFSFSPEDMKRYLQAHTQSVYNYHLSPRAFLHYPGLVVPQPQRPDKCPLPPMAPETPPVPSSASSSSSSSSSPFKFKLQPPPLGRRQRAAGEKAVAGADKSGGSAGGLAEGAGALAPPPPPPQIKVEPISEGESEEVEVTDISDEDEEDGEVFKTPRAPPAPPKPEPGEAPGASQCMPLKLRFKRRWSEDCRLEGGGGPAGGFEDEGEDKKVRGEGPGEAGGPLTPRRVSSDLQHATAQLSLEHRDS
# In short: as §1
# [15] = target: T11, ETV3L (Homo sapiens, UniProt Q6ZN32 1-361)
# T11 sequence: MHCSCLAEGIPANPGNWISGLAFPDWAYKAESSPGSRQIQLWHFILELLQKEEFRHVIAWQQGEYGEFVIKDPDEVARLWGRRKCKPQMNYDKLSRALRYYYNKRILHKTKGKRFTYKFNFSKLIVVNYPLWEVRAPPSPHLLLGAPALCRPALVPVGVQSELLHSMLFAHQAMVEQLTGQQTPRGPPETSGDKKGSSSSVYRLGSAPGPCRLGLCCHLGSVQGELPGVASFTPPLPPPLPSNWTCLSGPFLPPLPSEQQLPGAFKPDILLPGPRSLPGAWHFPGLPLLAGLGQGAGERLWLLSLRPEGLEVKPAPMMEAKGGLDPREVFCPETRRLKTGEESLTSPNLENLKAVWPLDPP
# In short: as §1
# [16] = target: T12, ETV3 (Homo sapiens, UniProt P41162-2 1-143)
# T12 sequence: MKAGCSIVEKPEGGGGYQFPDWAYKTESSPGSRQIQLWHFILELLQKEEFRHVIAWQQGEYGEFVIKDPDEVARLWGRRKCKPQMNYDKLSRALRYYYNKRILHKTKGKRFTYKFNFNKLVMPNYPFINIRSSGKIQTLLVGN
# In short: as §1
# [17] = target: ETV6 (Homo sapiens, UniProt P41212 1-452)
# Sequence of ETV6 (P41212 whole entry): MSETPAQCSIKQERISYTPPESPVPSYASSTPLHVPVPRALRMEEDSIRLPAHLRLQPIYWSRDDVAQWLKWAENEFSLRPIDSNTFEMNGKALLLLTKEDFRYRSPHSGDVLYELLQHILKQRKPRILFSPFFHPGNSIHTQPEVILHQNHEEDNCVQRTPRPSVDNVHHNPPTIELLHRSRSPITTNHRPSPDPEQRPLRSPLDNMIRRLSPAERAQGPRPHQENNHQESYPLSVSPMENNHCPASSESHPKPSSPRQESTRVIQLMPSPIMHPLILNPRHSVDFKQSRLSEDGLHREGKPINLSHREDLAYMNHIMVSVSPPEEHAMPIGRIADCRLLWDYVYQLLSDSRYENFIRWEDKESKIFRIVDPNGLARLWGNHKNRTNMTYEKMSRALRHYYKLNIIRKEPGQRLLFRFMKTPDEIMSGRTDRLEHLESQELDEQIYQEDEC
# In short: as §1
sequence,measurement,setting,value
ATGGGG,binding signal,[1],"1.11 fold enrichment (6-mer frequency, TF over GST control)"
same,binding signal,[2],"1.09 fold enrichment (6-mer frequency, TF over GST control)"
same,binding signal,[3],"1.08 fold enrichment (6-mer frequency, TF over GST control)"
same,binding signal,[4],"1.06 fold enrichment (6-mer frequency, TF over GST control)"
same,binding signal,[5],"1.11 fold enrichment (6-mer frequency, TF over GST control)"
same,binding signal,[6],"1.14 fold enrichment (6-mer frequency, TF over GST control)"
same,binding signal,[7],"1.05 fold enrichment (6-mer frequency, TF over GST control)"
same,binding signal,[8],"1.16 fold enrichment (6-mer frequency, TF over GST control)"
same,binding signal,[9],"1.02 fold enrichment (6-mer frequency, TF over GST control)"
same,binding signal,[10],"1.03 fold enrichment (6-mer frequency, TF over GST control)"
same,binding signal,[11],"1.16 fold enrichment (6-mer frequency, TF over GST control)"
same,binding signal,[12],"1.06 fold enrichment (6-mer frequency, TF over GST control)"
same,binding signal,[13],"1.15 fold enrichment (6-mer frequency, TF over GST control)"
same,binding signal,[14],"1.08 fold enrichment (6-mer frequency, TF over GST control)"
same,binding signal,[15],"1.16 fold enrichment (6-mer frequency, TF over GST control)"
same,binding signal,[16],"1.13 fold enrichment (6-mer frequency, TF over GST control)"
same,binding signal,[17],"1.18 fold enrichment (6-mer frequency, TF over GST control)"
